Test results as given in PubChem BioAssay (EPA / NIEHS).
Results filed as inconclusive are left out. Activity calls are given as the source filed them. The calls were made as follows: active = hit-call score of the fitted dose curve at least 0.9, where 1 is the maximum; inconclusive = response in the unintended direction; inactive = score below 0.9.

The molecules below were run against Glucocorticoid receptor (Homo sapiens) (UniProt P04150) (assay: ATG_GR_TRANS: Attagene TRANS-FACTORIAL HepG2 Assay for human Glucocorticoid Receptor (GR) (AID 2282978;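 also: activators score as hits since higher reporter transcript over DMSO is fitted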)). Conditions: HepG2 Attagene TRANS GR reporter, mRNA transcription.
Chain of Glucocorticoid receptor (Homo sapiens) (P04150 whole entry, looked up, the tested form may be a part): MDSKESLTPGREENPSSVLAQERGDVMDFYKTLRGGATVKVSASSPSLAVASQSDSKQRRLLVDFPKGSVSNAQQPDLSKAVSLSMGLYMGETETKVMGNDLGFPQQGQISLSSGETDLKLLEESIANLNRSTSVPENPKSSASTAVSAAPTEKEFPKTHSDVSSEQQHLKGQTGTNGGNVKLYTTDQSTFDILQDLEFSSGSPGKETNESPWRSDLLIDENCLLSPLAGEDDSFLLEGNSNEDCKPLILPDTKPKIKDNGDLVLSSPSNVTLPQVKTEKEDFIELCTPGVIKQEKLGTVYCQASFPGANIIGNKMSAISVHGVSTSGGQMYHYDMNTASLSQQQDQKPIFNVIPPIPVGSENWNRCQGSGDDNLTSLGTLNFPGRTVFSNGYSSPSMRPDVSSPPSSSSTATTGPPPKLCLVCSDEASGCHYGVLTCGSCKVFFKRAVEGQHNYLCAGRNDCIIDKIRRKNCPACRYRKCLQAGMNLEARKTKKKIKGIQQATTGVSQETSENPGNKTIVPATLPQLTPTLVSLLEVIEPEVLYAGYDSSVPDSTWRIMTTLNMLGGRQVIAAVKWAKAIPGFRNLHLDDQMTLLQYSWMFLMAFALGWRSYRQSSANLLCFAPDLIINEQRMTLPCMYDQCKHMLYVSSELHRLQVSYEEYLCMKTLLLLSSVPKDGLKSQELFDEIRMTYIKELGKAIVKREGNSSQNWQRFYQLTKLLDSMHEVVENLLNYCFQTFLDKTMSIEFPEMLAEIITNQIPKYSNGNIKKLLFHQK
Procedure, shortened: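 Transiently transfected HepG2 cells express chimeric NR-GAL4 proteins acting on GAL4-UAS reporter units. Compounds are applied for 24 h. mRNA induction over DMSO is measured by capillary electrophoresis.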

**Q.** For `CC(C)OC=O`, which outcome is on record?
**A.** The outcome was “inactive”.

**Q.** Which outcome does the source give for `CC(C)Nc1ccc(NC(C)C)c2c1C(=O)c1ccccc1C2=O` here?
**A.** The outcome was “inactive”.

**Q.** With `OCC(F)(F)C(F)(F)C(F)(F)CO` as the molecule, how does the outcome read?
**A.** The outcome was “inactive”.

**Q.** With `COC(F)(C(F)F)C(F)(F)F` (centres undefined) as the molecule, how does the outcome read?
**A.** Its outcome is “inactive”.

Each molecule was assayed against Bile acid receptor (Homo sapiens) (UniProt Q96RI1) (assay: ATG_FXR_TRANS: Attagene TRANS-FACTORIAL HepG2 Assay for Farnesoid X Receptor (FXR) (AID 2282979;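 also: hits raise reporter mRNA above DMSO so AC50 marks FXR activation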)). Conditions: HepG2 Attagene TRANS FXR-GAL4 reporter transcription.
Chain of Bile acid receptor (Homo sapiens) (Q96RI1 whole entry, looked up, the tested form may be a part): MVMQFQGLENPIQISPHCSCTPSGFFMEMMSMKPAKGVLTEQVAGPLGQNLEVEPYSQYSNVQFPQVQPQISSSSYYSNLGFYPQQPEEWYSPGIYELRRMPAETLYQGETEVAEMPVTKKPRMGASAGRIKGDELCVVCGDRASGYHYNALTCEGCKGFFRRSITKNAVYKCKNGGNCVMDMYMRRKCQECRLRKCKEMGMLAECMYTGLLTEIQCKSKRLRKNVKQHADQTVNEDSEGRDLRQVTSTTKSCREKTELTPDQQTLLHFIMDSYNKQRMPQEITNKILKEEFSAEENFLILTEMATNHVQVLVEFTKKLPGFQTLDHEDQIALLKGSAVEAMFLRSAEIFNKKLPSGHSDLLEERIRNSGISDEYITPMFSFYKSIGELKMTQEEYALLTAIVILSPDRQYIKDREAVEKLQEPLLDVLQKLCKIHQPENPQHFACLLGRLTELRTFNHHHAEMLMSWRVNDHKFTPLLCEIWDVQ
Procedure, shortened: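 Read-out: fluorescent reporter transcripts quantified by capillary electrophoresis after RT-PCR of total RNA. Source cells were HepG2 transiently carrying chimeric NR-GAL4 plus GAL4-UAS reporter units, dosed 24 h. Activity fitted upward relative to DMSO baseline.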

**Q.** How did the outcome turn out when `O=C(c1ccccc1)c1ccc(Cl)cc1` was run?
**A.** The outcome was “inactive”.

**Q.** Which outcome does the source give for `CCn1c2ccccc2c2ccccc21` here?
**A.** The outcome was “inactive”.

**Q.** Which outcome does the source give for `CC(O)C#CC(C)O` (centres undefined) here?
**A.** The outcome was “inactive”.

**Q.** `Brc1ccccn1` was tested. Which outcome did it give?
**A.** The outcome was “inactive”.

**Q.** How did the outcome turn out when `O=C(Cl)C(F)(F)C(F)(F)C(F)(F)C(F)(F)C(F)(F)C(F)(F)C(F)(F)F` was run?
**A.** Its outcome is “inactive”.

**Q.** How did the outcome turn out when `O=C1OC(=O)c2ccc3c4c(ccc1c24)C(=O)OC3=O` was run?
**A.** The outcome was “inactive”.

**Q.** With `CC(C)(C)C(=O)C1C(=O)c2ccccc2C1=O` as the molecule, how does the outcome read?
**A.** The outcome was “inactive”.

**Q.** For `O=C(F)C1(F)C(F)(F)C(F)(F)C(F)(F)C(F)(F)C1(F)F`, which outcome is on record?
**A.** The outcome was “inactive”.

**Q.** With `OCCCCC(F)(F)C(F)(F)C(F)(F)C(F)(F)F` as the molecule, how does the outcome read?
**A.** The outcome was “inactive”.

**Q.** For `CCN(CC)c1ccc(C=O)cc1`, which outcome is on record?
**A.** The outcome was “inactive”.

**Q.** With `N#Cc1ccccc1O` as the molecule, how does the outcome read?
**A.** Its outcome is “inactive”.

**Q.** How did the outcome turn out when `Nc1cccnc1N` was run?
**A.** Its outcome is “inactive”.

**Q.** For `O=S(=O)(Cl)C(F)(F)C(F)(F)C(F)(F)C(F)(F)C(F)(F)C(F)(F)C(F)(F)C(F)(F)F`, which outcome is on record?
**A.** The outcome was “inactive”.

**Q.** How did the outcome turn out when `C#CC(O)CCC` (centres undefined) was run?
**A.** Its outcome is “inactive”.

**Q.** Which outcome does the source give for `CC1=CC2C3C=CC(C3)C2C1C` (centres undefined) here?
**A.** The outcome was “inactive”.

**Q.** How did the outcome turn out when `NC(=O)C(F)(F)C(F)(F)C(F)(F)C(F)F` was run?
**A.** The outcome was “inactive”.

**Q.** How did the outcome turn out when `CC1=CCC(=O)O1` was run?
**A.** Its outcome is “inactive”.

**Q.** Which outcome does the source give for `O=C(O)C(F)(F)OC(F)(F)C(F)(F)OC(F)(F)C(F)(F)OC(F)(F)F` here?
**A.** The outcome was “inactive”.

**Q.** Which outcome does the source give for `N#CCCOCCC#N` here?
**A.** Its outcome is “inactive”.

**Q.** `CCN(CCO)S(=O)(=O)C(F)(F)C(F)(F)C(F)(F)C(F)(F)C(F)(F)C(F)(F)C(F)(F)C(F)(F)F` was tested. Which outcome did it give?
**A.** The outcome was “inactive”.

**Q.** Which outcome does the source give for `NCC(F)(F)C(F)(F)C(F)(F)C(F)(F)C(F)(F)C(F)(F)F` here?
**A.** The outcome was “inactive”.

**Q.** With `O=C1c2c(O)ccc(Nc3ccc(CCO)cc3)c2C(=O)c2c([N+](=O)[O-])ccc(O)c21` as the molecule, how does the outcome read?
**A.** The outcome was “inactive”.

**Q.** How did the outcome turn out when `CN(N=O)C(=O)N[C@@H]1[C@@H](O)[C@H](O)[C@@H](CO)O[C@@H]1O` was run?
**A.** Its outcome is “inactive”.

**Q.** With `O=C(O)C(F)(F)C(F)(F)C(F)(F)C(=O)O` as the molecule, how does the outcome read?
**A.** The outcome was “inactive”.

The molecules below were run against Oxysterols receptor LXR-alpha (Homo sapiens) (UniProt Q13133) (assay: ATG_LXRa_TRANS: Attagene TRANS-FACTORIAL HepG2 Assay for human Liver X Receptor alpha (LXRa) (AID 2282980)). Conditions: HepG2 Attagene TRANS reporter, LXRa transactivation.
Chain of Oxysterols receptor LXR-alpha (Homo sapiens) (Q13133 whole entry, looked up, the tested form may be a part): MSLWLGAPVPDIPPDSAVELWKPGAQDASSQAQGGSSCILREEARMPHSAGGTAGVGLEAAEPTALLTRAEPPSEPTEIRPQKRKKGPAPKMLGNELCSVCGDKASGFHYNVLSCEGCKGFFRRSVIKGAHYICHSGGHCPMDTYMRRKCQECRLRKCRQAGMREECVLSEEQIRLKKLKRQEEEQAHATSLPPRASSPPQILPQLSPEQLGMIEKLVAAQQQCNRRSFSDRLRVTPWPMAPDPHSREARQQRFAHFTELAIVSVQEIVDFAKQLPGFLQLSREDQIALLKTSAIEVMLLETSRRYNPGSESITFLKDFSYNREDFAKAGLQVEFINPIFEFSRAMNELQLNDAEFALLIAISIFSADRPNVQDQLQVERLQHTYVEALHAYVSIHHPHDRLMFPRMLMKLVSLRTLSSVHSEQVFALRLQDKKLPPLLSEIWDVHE
Procedure, shortened: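 Read-out: reporter transcript levels by RT-PCR plus capillary electrophoresis, fluorescence intensity. Transiently transfected HepG2, exogenous NR-GAL4 chimera, GAL4-UAS reporters; 24 h compound exposure. Activity = increase over DMSO negative control.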

**Q.** With `COCCC(=O)OC` as the molecule, how does the outcome read?
**A.** The outcome was “inactive”.

**Q.** How did the outcome turn out when `CC(O)C#CC(C)O` (centres undefined) was run?
**A.** Its outcome is “inactive”.

**Q.** How did the outcome turn out when `O=C(Cl)C(F)(F)C(F)(F)C(F)(F)C(F)(F)C(F)(F)C(F)(F)C(F)(F)F` was run?
**A.** Its outcome is “inactive”.

**Q.** `O=C1OC(=O)c2ccc3c4c(ccc1c24)C(=O)OC3=O` was tested. Which outcome did it give?
**A.** Its outcome is “inactive”.

**Q.** With `CC(C)(C)C(=O)C1C(=O)c2ccccc2C1=O` as the molecule, how does the outcome read?
**A.** The outcome was “inactive”.

**Q.** `O=C(F)C1(F)C(F)(F)C(F)(F)C(F)(F)C(F)(F)C1(F)F` was tested. Which outcome did it give?
**A.** Its outcome is “inactive”.

**Q.** Which outcome does the source give for `N#Cc1ccccc1O` here?
**A.** Its outcome is “inactive”.

**Q.** How did the outcome turn out when `O=S(=O)(Cl)C(F)(F)C(F)(F)C(F)(F)C(F)(F)C(F)(F)C(F)(F)C(F)(F)C(F)(F)F` was run?
**A.** The outcome was “inactive”.

**Q.** How did the outcome turn out when `C#CC(O)CCC` (centres undefined) was run?
**A.** The outcome was “inactive”.

**Q.** With `CC1=CC2C3C=CC(C3)C2C1C` (centres undefined) as the molecule, how does the outcome read?
**A.** Its outcome is “inactive”.

**Q.** `CC1=CCC(=O)O1` was tested. Which outcome did it give?
**A.** Its outcome is “inactive”.

**Q.** `O=C(O)C(F)(F)OC(F)(F)C(F)(F)OC(F)(F)C(F)(F)OC(F)(F)F` was tested. Which outcome did it give?
**A.** The outcome was “inactive”.

**Q.** With `N#CCCOCCC#N` as the molecule, how does the outcome read?
**A.** Its outcome is “inactive”.

**Q.** How did the outcome turn out when `O=C=NCc1cccc(CN=C=O)c1` was run?
**A.** Its outcome is “inactive”.

**Q.** With `CCN(CCO)S(=O)(=O)C(F)(F)C(F)(F)C(F)(F)C(F)(F)C(F)(F)C(F)(F)C(F)(F)C(F)(F)F` as the molecule, how does the outcome read?
**A.** Its outcome is “inactive”.

**Q.** Which outcome does the source give for `O=C1c2c(O)ccc(Nc3ccc(CCO)cc3)c2C(=O)c2c([N+](=O)[O-])ccc(O)c21` here?
**A.** The outcome was “inactive”.
